From PubChem BioAssay (NCI)
This is part of a sample that, as a whole, favours compounds with a hit. Of some 79,000 tested, about 15% had one in any assay. Unmarked numbers belong to inactive results. Calls of active or inactive are those of the source. Rule as the data show it: active = growth inhibition above about 70%; inactive = the rest.

Tests used:
[1] = NCI Yeast Anticancer Drug Screen. Data for the rad50 strain (AID 155);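 also: 0% = growth of vehicle-only cultures of the same strain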; conditions: S. cerevisiae rad50 strain growth inhibition; at 50.0 µM; hits give high values
Method in brief: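 Growth of the mutant yeast was measured after compound exposure and referenced to vehicle-treated cultures.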

[2] = NCI Yeast Anticancer Drug Screen. Data for the mec2-1 strain (AID 157); conditions: S. cerevisiae mec2-1 strain, at 50.0 µM, hits give high values
Method in brief: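 Yeast mec2-1 mutant treated with compound. Readout: growth inhibition vs vehicle controls.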

[3] = NCI Yeast Anticancer Drug Screen. Data for the sgs1 mgt1 strain (AID 161);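 also: 0% = growth of cultures given vehicle only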; conditions: S. cerevisiae sgs1 mgt1 strain, at 50.0 µM, hits give high values
Method in brief: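 Inhibition of yeast growth, normalised to vehicle-treated controls, is reported for a strain bearing genetic alterations in DNA damage repair.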

[4] = NCI Yeast Anticancer Drug Screen. Data for the cln2 rad14 strain (AID 165);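 also: 0% = growth equal to vehicle treated cultures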; conditions: S. cerevisiae cln2 rad14 strain, at 50.0 µM, hits give high values
Method in brief: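 cln2 rad14 yeast strain; compound exposure; growth inhibition read vs vehicle controls.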

[5] = NCI Yeast Anticancer Drug Screen. Data for the bub3 strain (AID 167); conditions: S. cerevisiae bub3 mutant strain, at 50.0 µM, hits give high values
Method in brief: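 Whole-cell yeast assay. The mutant strain was incubated with compounds, and growth inhibition was determined by comparison with vehicle-treated cells.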

[6] = NCI Yeast Anticancer Drug Screen. Data for the mlh1 rad18 strain (AID 175); conditions: S. cerevisiae mlh1 rad18 strain growth inhibition; at 50.0 µM; hits give high values
Method in brief: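 Yeast w/ defined DNA-repair lesions; compound exposure; growth vs vehicle controls → % inhibition.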

Compound	growth inhibition [1]	growth inhibition [2]	growth inhibition [3]	growth inhibition [4]	growth inhibition [5]	growth inhibition [6]
CN(Cc1ccccc1)N=NCc1ccccc1	15.8%	-15.8%	-20.4%	3.35%	3.65%	-9.7%
COc1cc(N=C(N)N=C(N)N)c2ncccc2c1	-3.1%	-18.1%	-11.9%	-41%	-3.75%	-13.2%
CCN(CC)[Si](C)(C)C	-24.1%	-0.2%	-9.25%	-6.65%	-21.8%	-24.4%
CN(C)c1ccccc1C(=O)N/N=C\c1ccc(O)c(O)c1	17.6%	14.2%	19.5%	5.75%	12.4%	22.2%
c1ccc([P+](CC[P+](c2ccccc2)(c2ccccc2)c2ccccc2)(c2ccccc2)c2ccccc2)cc1	-11.7%	-15.6%	-1.45%	-31.8%	-12.4%	-16.4%
O=c1c2[nH]cnc2n(-c2ccccc2)c(=S)n1-c1ccccc1	6.5%	1.8%	-26.1%	-6.55%	-26.9%	13.8%
CCN(CC)CCO/N=C1\CC(c2ccc(OC)c(OC)c2)Oc2ccccc21 (stereo not given)	3.8%	13.7%	2.65%	26.6%	-9.85%	9.8%
Cc1cc(Cl)nc2ccc([N+](=O)[O-])cc12	5.35%	6.3%	-5.35%	-18.1%	14.2%	5.5%
Cc1n[n+](Cc2ccccc2)c2sc(N)nn12	2.85%	6.25%	-41.6%	20%	26.9%	-26.1%
CN1CCCN(C(=O)N(c2ccccc2)c2ccccc2)CC1	-19.3%	-12.8%	7.45%	-3.6%	-5.65%	7.4%
CCCCCCCCN1COC2CCc3ccccc3C21 (stereo not given)	93.5% (active)	93.8% (active)	93.8% (active)	87.6% (active)	94% (active)	92.3% (active)
CCC1(O)CC2C3C(C(=O)OC)=C4Nc5ccccc5C45CCN(C31)C25 (stereo not given)	6.2%	-6.3%	3.35%	11.8%	1.9%	-2.1%
CNCC(OC)OC	5.3%	-29.8%	4.85%	16.1%	0%	11.2%
CC(O)CNC(=O)CC(C)CC(C)(C)C (stereo not given)	45.7%	19.9%	24.9%	13.4%	25.4%	34%
CCCC(CCC)(C(=O)O)C(=O)O	-10.3%	-25.1%	-12.5%	27.5%	-17.9%	11.5%
O=[N+]([O-])c1cc2ccccc2nc1-c1ccccc1	15.6%	4.2%	-0.55%	6.95%	7.2%	6.15%
CCn1c2ccc(N(C)C)cc2c2cc(N(C)C)ccc21	-25.4%	-38.5%	-24.1%	-38.8%	-18.5%	-52.4%
O=C1N(CC2CO2)CCN1CC1CO1 (stereo not given)	-22.4%	-10.2%	-5.3%	-5.15%	-20.4%	-76%
ClC(Cl)(Cl)C(N1CCN(c2ccccc2)CC1)N1CCN(c2ccccc2)CC1	8.95%	-34%	-29.4%	-38.5%	-25.9%	-17.6%
C/C(CC(C)C)=N/NC(N)=S	14.9%	0.7%	1.35%	-23.1%	32.6%	30.4%
